The values below come from PubChem BioAssay AID1851 (National Center for Advancing Translational Sciences (NCATS), 2009).

The structures appear in SMILES notation. In all, about 16,000 compounds went through this assay and about 4,000 (25%) were called active. Inconclusive results (about 26%) are left out. The list is a sample of the results. Unmarked numbers belong to inactive results. The call rests on the fitted dose curve; in most records, active means well fitted curve in the direction sought with a large enough effect; inconclusive means small, poorly fitted or top-dose-only effect, or effect the other way; inactive means no such curve, though single readings can be large or run the other way.
On the % scale 0 is the no-effect control and ±100 the full control effect.

Chain of Cytochrome P450 2C9 (Homo sapiens) (P11712 whole entry, looked up): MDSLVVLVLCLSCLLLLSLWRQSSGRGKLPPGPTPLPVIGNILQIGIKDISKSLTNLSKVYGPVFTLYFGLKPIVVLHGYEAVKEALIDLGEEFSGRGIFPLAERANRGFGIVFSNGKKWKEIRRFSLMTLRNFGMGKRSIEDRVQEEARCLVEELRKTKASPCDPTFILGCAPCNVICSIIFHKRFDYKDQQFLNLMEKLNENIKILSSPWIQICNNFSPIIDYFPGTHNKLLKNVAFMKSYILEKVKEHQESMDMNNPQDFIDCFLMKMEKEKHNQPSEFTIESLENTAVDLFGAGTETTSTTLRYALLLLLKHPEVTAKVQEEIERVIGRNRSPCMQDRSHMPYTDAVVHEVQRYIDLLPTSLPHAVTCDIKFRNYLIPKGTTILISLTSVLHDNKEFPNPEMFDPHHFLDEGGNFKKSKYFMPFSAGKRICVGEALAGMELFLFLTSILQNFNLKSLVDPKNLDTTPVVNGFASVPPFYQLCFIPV

The test has as its target Cytochrome P450 2C9 (Homo sapiens) (UniProt P11712). The test can be described thus: Cytochrome panel assay with activity outcomes. The following applies: recombinant CYP, pro-luciferin dealkylation, luminescence, p450-cyp2c9; series mostly up to 57.1 µM; activity, negative = inhibition: at the top concentration.
Regarding `O=C(O)[C@@H]1[C@@H](C(=O)O)[C@]23C[C@@]2(C(=O)O)[C@]2(C(=O)O)CCC3=C3CCCC312`, the “activity, negative = inhibition” value was 14% [at 11.4 µM].

Turning to `CC12CC[C@@H]3c4ccc(OP(=O)(O)O)cc4CCC3C1CCC2=O` (stereo partly drawn), the activity, negative = inhibition is 15.4% [at 11.4 µM].

As to `Cn1c(C[C@@H](O)c2nc3ccccc3n2C)nc2ccccc21`, the activity, negative = inhibition was 5.4% [at 11.4 µM].

Regarding `Cc1ccc(OC(=O)c2cccc(C(=O)Oc3ccc(C)cc3)n2)cc1`, the “activity, negative = inhibition” value is -49.8%.

As for `CCOc1cc(CNCCO)c(Cl)cc1OCC(=O)NCCc1ccccc1`, the “activity, negative = inhibition” value is -27.7%.

On to `CC(=O)OC[C@@H]1O[C@H](C/C=N\OCC[C@H]2C=C[C@H](OC(C)=O)[C@@H](COC(C)=O)O2)C=C[C@@H]1OC(C)=O`, for which the activity, negative = inhibition is 19.9% [at 11.4 µM].

For `COc1ccc(C(=O)Nc2ccc(OCC(F)(F)C(F)F)c(C(F)(F)F)c2)cc1OC`, the half-maximal activity concentration (AC50) was 7.94 µM (active).

On to `CCc1cc2c(nc1CC)CCN(CC/C(C)=N/OC[C@@H](C)[C@H](OCc1ccccc1)C(C)C)C2`, for which the activity, negative = inhibition was -5.74% [at 11.4 µM].

Take `CCOC(=O)c1cc(NC(=O)c2ccc(C)cc2)c(=O)oc1-c1ccccc1`: the “activity, negative = inhibition” value is -18%.

With `Nc1cc(Cl)nc(N/N=C/c2ccccc2[N+](=O)[O-])n1`, the “activity, negative = inhibition” value was 15.6%.

As for `CCCC[C@@H]1C[C@H]1C(NC(=O)c1ccco1)c1ccc(-c2ccccc2)cc1` (stereo partly drawn), the half-maximal activity concentration (AC50) was 3.16 µM (active).

Take `Cc1ccccc1NC1=C(C(=O)c2ccccc2)N(C)S(=O)(=O)c2ccccc21`: the AC50 is 3.55 µM (active).

Consider `NC(=O)CCCC1=NS(=O)(=O)c2ccccc2N1`, for which the “activity, negative = inhibition” value was -18.2%.

For the molecule `CN(CCO)c1nc(N)c2c(N)nc3c(c2c1C#N)CC(=O)N3C1CCCC1`, the AC50 is 1.41 µM (active).

On to `COc1ccc(/C=C/C(=O)Nc2ccccc2C(=O)N2CCCC2)cc1`, for which the AC50 is 15.8 µM (active).

On to `Cn1c(=O)c2[nH]c(CCCc3ccc([N+](=O)[O-])cc3)nc2n(C)c1=O`, for which the activity, negative = inhibition was 1.93% [at 11.4 µM].

As for `CC(=O)c1cc(CC=C(C)C)c(O)cc1O`, the AC50 was 2.51 µM (active).

For `CCOC(=O)C(NC(C)=O)C(OC(C)=O)c1cccc(N(CCO)CCO)c1` (stereo not drawn), the “activity, negative = inhibition” value was -15.8%.

As to `CO[C@@H]1COC(=O)[C@@H](CCSC)NC(=O)C/C=C\[C@@H](C)COC(=O)[C@H](C)NC(=O)C/C=C\[C@H]1C`, the activity, negative = inhibition was 10% [at 11.4 µM].

On to `Cc1ccc(C(=O)NNC(=O)CSc2nnc3c(n2)[nH]c2ccc(F)cc23)cc1`, for which the AC50 was 5.62 µM (active).

In the case of `O=c1c(-c2cccc(Cl)c2)nc2cncnc2n1Cc1ccccc1`, the AC50 is 1.26 µM (active).

In the case of `FC(F)(F)c1ccccc1-c1cc(NCc2cccs2)ncn1`, the activity, negative = inhibition was -6.83% [at 2.29 µM].

As for `CC(C)CN1CC[C@@]2(CCCN(S(=O)(=O)c3ccccc3)C2)C1`, the “activity, negative = inhibition” value is -10%.

For `NC[C@H]1O[C@H](n2cnc3c(N)ncnc32)C[C@@H]1O`, the activity, negative = inhibition was 11.4% [at 11.4 µM].

On to `CC(=O)Nc1ccc2c(c1)OCCOCCOc1cc(NC(C)=O)ccc1OCCOCCOCCO2`, for which the “activity, negative = inhibition” value was -15%.

Turning to `Nc1nonc1-n1nncc1-c1ccccc1`, the “activity, negative = inhibition” value is -0.506%.

In the case of `Cc1nc2cnc(Oc3ccccc3)nc2n(CCc2ccccc2)c1=O`, the “activity, negative = inhibition” value is -15.1%.

Turning to `COC(=O)N1CCC2(CC1)CN(c1ccc(-c3ccccc3)cc1)C2`, the “activity, negative = inhibition” value is -19.7%.

Consider `C/C(=N\NC(=O)c1cccc(Cl)c1)c1cccc(NC(=O)C(C)C)c1`, for which the “activity, negative = inhibition” value was -1.8%.

Turning to `Cc1ccc(C)c(S(=O)(=O)N2CCC(c3nc4c(nnn4Cc4ccc(F)cc4)c(=O)[nH]3)CC2)c1`, the AC50 was 1.58 µM (active).

On to `CCOC(=O)COc1c(OC)cc(Cl)cc1C1Nc2ccccc2C(=O)N1c1ccc(F)cc1` (stereo not drawn), for which the AC50 was 0.282 µM (active).

For the molecule `Cn1c(=O)c2c(ncn2CN2CCN(Cn3cnc4c3c(=O)n(C)c(=O)n4C)CC2)n(C)c1=O`, the “activity, negative = inhibition” value was 5.13% [at 11.4 µM].

Consider `N#Cc1cccc(NC(=O)N2CCCC3(CCN(C(=O)c4cnccn4)CC3)C2)c1`, for which the “activity, negative = inhibition” value was 3.77%.

In the case of `O=c1c(-c2ccccc2)nc2cnc(N3CCOCC3)nc2n1C[C@H]1CCCO1`, the “activity, negative = inhibition” value was -7.43%.

`CN1CCN(c2cc(-c3ccc(N(C)C)cc3)ncn2)CC1`: the “activity, negative = inhibition” value is 14.3% [at 2.29 µM].

Take `O=c1cnc2cnc(OCc3ccccc3)nc2n1Cc1ccc(F)cc1`: the “activity, negative = inhibition” value is -2.86%.

As for `CN(C)CCCn1c2c3ccccc3ccc2c2oc(=O)c3ccccc3c21`, the activity, negative = inhibition is -5.42% [at 11.4 µM].

In the case of `COc1cc([C@H](O)C(=O)O)ccc1O`, the “activity, negative = inhibition” value is 13.8%.

As to `CN1CCN(c2ccc([N+](=O)[O-])cc2S(=O)(=O)N2CCOCC2)CC1`, the “activity, negative = inhibition” value is -10.1%.

For the molecule `Cc1c(N(C)CS(=O)(=O)O)c(=O)n(-c2ccccc2)n1C`, the activity, negative = inhibition is -0.666% [at 25.6 µM].

For the molecule `Oc1c(Cl)cc(C(c2cc(Cl)c(O)c(Cl)c2)C(c2cc(Cl)c(O)c(Cl)c2)c2cc(Cl)c(O)c(Cl)c2)cc1Cl`, the AC50 is 0.1 µM (active).

`CN(C)c1ccc(-c2nc(N3CCNCC3)c3ccccc3n2)cc1`: the activity, negative = inhibition is 0.369% [at 2.29 µM].

For the molecule `O=C(O)C[C@H](Cc1ccc2c(c1)OCO2)C(=O)O`, the activity, negative = inhibition is -23.6% [at 11.4 µM].

In the case of `Cn1nc(C(F)(F)F)c(/C=N/OCc2c(Cl)cccc2Cl)c1Cl`, the AC50 is 1.58 µM (active).

In the case of `O=c1c2ccccc2nc(-c2ccc(Br)cc2)n1Cc1ccccc1`, the AC50 was 2.51 µM (active).

With `CNC(=O)c1ccc(-c2sc3nc(N4CCOCC4)c4c(c3c2N)CC(C)(C)OC4)o1`, the half-maximal activity concentration (AC50) is 4.47 µM (active).

Consider `CCN(C(=O)Cn1c(=O)oc2ccccc21)c1cccc(C(F)(F)F)c1`, for which the “activity, negative = inhibition” value is 11.8%.

In the case of `Cc1cccc(-c2c3c(=O)n(C)c(=O)n(C)c3cn2C2CCCCC2)c1`, the half-maximal activity concentration (AC50) was 10 µM (active).

Regarding `Cc1ccc(S(=O)(=O)c2c(C)nn(C(C)(C)C)c2OC(=O)c2cccs2)cc1`, the half-maximal activity concentration (AC50) was 3.16 µM (active).

Turning to `COc1ccc(-c2cc(C(F)(F)F)nc(SCc3cccc(C(=O)O)c3)n2)cc1`, the concentration at half-maximal activity (AC50) is 7.94 µM (active).

As to `COc1ccc2cc3cc(C(=O)NCc4ccc5c(c4)OCO5)oc3nc2c1`, the AC50 is 4.47 µM (active).

`Nc1nc(N)nc(CC(=O)O)n1`: the activity, negative = inhibition was -0.0515% [at 11.4 µM].

For the molecule `Cc1[nH]n2c(=O)c3c(nc2c1-c1cccc2ccccc12)CCC3`, the AC50 is 5.62 µM (active).

In the case of `COc1ccccc1CNC(=O)CSc1nc2nc(C)cc(C)n2n1`, the “activity, negative = inhibition” value was 43.7%.

For the molecule `COc1ccc(/C(O)=C2/C(=O)C(=O)N(CCN3CCOCC3)C2c2ccc(C)cc2)cc1` (stereo not drawn), the AC50 result is “inactive”.

As for `CCCCN1C(=O)NC(NC(=O)c2ccco2)(C(F)(F)F)C1=O` (stereo not drawn), the AC50 was 12.6 µM (active).

Take `CCC(C)NC(=O)C1CCN(C(=O)c2ccccc2)CC1` (stereo not drawn): the “activity, negative = inhibition” value was -9.04%.

Take `C/C(=N\[N+](C)(C)C)c1ccc(C)c(C)c1`: the activity, negative = inhibition was 13% [at 11.4 µM].

As usually defined, the AC50 is the midpoint of the concentration-response curve, whichever way the signal moves.
